Screening data as filed in PubChem.
HT1080NT lethal: kills 2HG-producing HT-1080-NT fibrosarcoma cells. HT-1080-NT fibrosarcoma viability, CellTiter-Glo ATP luminescence, 48 h. Potency, µM (titrated, usually from 46.1 µM), inactives show at the highest dose activity, negative = less viability, hits mostly cytotoxic. hit rate 1.6% among 360,000;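 also: NT is the 2HG producing partner of a matched IDH1 knockdown line; 0% = DMSO-treated cells and -100% = media-only wells without cells; nearly all actives have a fitted effect of over 55% in size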
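HT-1080-NT; 750 cells/well; 5% FBS RPMI; 48 h compound, 37 degrees C; CellTiter-Glo luminescence; curve fitting and curve-class assignment.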
KB-V1 MDR tox: kills drug-selected multidrug resistant KB-V1 cells; hit rate 3.4% among 400,000; AID 1347076; KB-V1 MDR cells viability, CellTiter-Glo, 72 h; Potency, µM (series often up to 46.1 µM), hits mostly cytotoxic; also: % is scaled to controls: 0 for no effect and ±100 for the full control effect; nearly all actives have a fitted effect of over 60% in size
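Cytotoxicity via CellTiter-Glo luminescence after 72 h compound exposure at 37 degrees C. Cells: drug-selected KB-V1 line, DMEM phenol-red free plus 10% FBS. Compounds tested at multiple concentrations; normalized data fitted to concentration-effect curves.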
HT1080 IDH1KD tx: kills HT-1080 cells with IDH1 knockdown | Potency, µM (top dose mostly 46.1 µM), without a hit: top-dose activity, negative = toxicity, most hits filed as cytotoxic | hit rate 2% among 360,000 | HT-1080 IDH1 knockdown viability, ATP luminescence, 48 h;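 also: 0% = DMSO wells and -100% = cell-free medium wells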
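Viability of IDH1-knockdown HT-1080 fibrosarcoma cells was assessed by CellTiter-Glo after 48 h at 37 °C with titrated compound; concentration-effect curves were classified by fit quality and response size.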
MCF10A rerep: inducers of DNA re-replication in MCF 10A breast cells | hit rate 2.9% among 350,000 | MCF 10A DNA re-replication, Hoechst nuclear intensity, 48 h | Potency, µM (highest dose often 46.1 µM), without a hit: top-dose activity, positive = re-replication, actives largely listed as activators; also: % of control where 0% means no effect; nearly all actives have a fitted effect of over 50% in size
SW480 rereplic: DNA re-replication induction in SW480 cells. SW480 DNA re-replication, Hoechst DNA content imaging, 48 h. Potency, µM (highest dose often 46.1 µM), without a hit: at the top dose re-replication activation, hits mostly activators. hit rate 1.8% among 340,000. AID 624297; also: % of control where 0% means no effect; nearly all actives have a fitted effect of over 55% in size
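SW480 cells exposed to compounds for 48 hr at 37 C, 5% CO2, then Hoechst-stained 40 min. Nuclear DNA content imaged by fluorescence scanning (405 nm excitation, 500-530 nm emission); re-replication scored as increased high-intensity nuclei.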
KB-3-1 cytotox: KB-3-1 parental cell cytotoxicity; KB-3-1 viability, CellTiter-Glo ATP luminescence, 72 h; Potency, µM (highest dose often 46.1 µM), usual class: cytotoxic; hit rate 1.4% among 400,000; AID 1347075; also: % is scaled to controls: 0 for no effect and ±100 for the full control effect; nearly all actives have a fitted effect of over 60% in size
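Cytotoxicity in the drug-sensitive parental line KB-3-1 was scored as loss of CellTiter-Glo luminescence following 72 h incubation with compound. Values come from curve fitting of normalized concentration-response data.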
Starred values were filed as active, the others as inactive; i = inactive; ? = inconclusive; · = no result given; [ ] = dose if it differs, or a comment. This is a sample that favours compounds with a hit; in the whole collection about 8% have one here. Calls follow the shape of the dose curve; as a rule, active = well fitted curve in the direction sought with a large enough effect; inconclusive = small, poorly fitted or top-dose-only effect, or another doubt; inactive = no such curve, though single readings can be large; an effect the other way counts as inactive or inconclusive. Potency is read from the fitted curve at half-maximal effect.

SMILES	HT1080NT lethal	KB-V1 MDR tox	HT1080 IDH1KD tx	MCF10A rerep	SW480 rereplic	KB-3-1 cytotox
CCCN(CCC)CCCNC(=O)c1sc2nc3n(c(=O)c2c1C)CCC3	·	i	·	·	·	i
CCCc1ccc(C(=O)CCC(=O)NNC(=O)c2ccncc2)cc1	9%	?	14%	7%	-7%	10µM*
Cc1ccc(CNC(=O)c2nc(-c3ccc(Cl)cc3)n3c2CCCCC3)cc1	·	i	·	·	·	i
CCOC(=O)c1c(NC(NC(C)=O)C(Cl)(Cl)Cl)sc2c1CCCC2 (centres undefined)	?	i	-29%	21µM*	8%	?
COc1ccc(OCC(=O)N/N=C/c2ccc(O[C@@H]3O[C@H](CO)[C@@H](O)[C@H](O)[C@H]3O)cc2)cc1	?	i	1.6µM*	5%	0%	3.7µM*
O=C(CCC1CCN(C(=O)C2CC=CCC2)CC1)Nc1ccccc1 (centres undefined)	-1%	16µM*	-2%	·	·	i
COc1ccc(C(C(=O)NC2CCCCC2)N(Cc2ccco2)C(=O)c2snc(C(N)=O)c2N)cc1 (centres undefined)	-3%	16µM*	-1%	?	12%	?
COc1cc(/C=N/NC(=O)C(=O)/C=C2\NC3(CCCC3)Cc3ccccc32)ccc1O	-18%	?	-25%	10%	-3%	i
Cc1nn(Cc2ccccc2)c(C)c1NC(=O)c1cc(-c2ccc3c(c2)OCO3)on1	?	i	-22%	9.2µM*	0%	?
COc1ccccc1N1CCN(C(=O)CCn2cnc3onc(-c4ccc(F)cc4)c3c2=O)CC1	·	i	·	·	·	i
NC(N)=N/N=C/c1cccc([N+](=O)[O-])c1O	12%	i	12%	0%	-2%	i
Cc1cc(N2C(=O)C=CC2=O)c([N+](=O)[O-])cc1C	?	i	?	18µM*	16µM*	i
CCOC(=O)c1c(C)c(C(=O)NCc2ccc(Cl)cc2)c(C)n1C	·	?	·	·	·	i
CCCNC(=O)c1ccc2c(c1)N=C(C)c1c(C)ccc(C)c1S2	·	?	·	·	·	0.82µM*
CCN(Cc1ccccc1)C(=O)Cn1c(=O)n(-c2ccc(Cl)cc2)c(=O)c2c(C)c(C)sc21	·	i	·	·	·	i
O=C(NCc1ccc2c(c1)CCN2C(=O)c1ccccc1)c1cc2ccccc2[nH]1	·	i	·	·	·	i
O=c1cc(CSc2nnc(-c3cccs3)n2Cc2ccccc2)nc2sc3ccccc3n12	-19%	?	26µM*	11%	-3%	i
Cc1ccc2c(c1)c1c(n2CC(O)CNC2CCCC2)CCCC1 (centres undefined)	?	21µM*	-14%	?	?	?
C(=C\c1nc(N2CCCCCC2)c2ccccc2n1)/c1ccccc1	?	18µM*	?	21µM*	?	i
COc1ccc2c(c1)NC(c1cccnc1)=NC(c1ccc(F)cc1)=N2	·	i	·	·	·	i
O=C(N/N=C/c1ccc[nH]1)c1cc(-c2cccs2)nc2ccccc12	?	?	?	11%	10%	?
O=C(NCCC1CCCCN1S(=O)(=O)c1ccccc1)C(=O)Nc1ccccc1F (centres undefined)	-13%	i	-17%	-4%	-123%	i
CCCCCCCCNC(=O)CCNC(=O)c1ccc(C(C)(C)C)cc1	-5%	13µM*	-6%	?	7%	i
CCc1cccc(CC)c1NC(=O)/C(C#N)=C/c1ccccc1C(F)(F)F	23µM*	?	?	12µM*	-80%	?
COc1ccc2[nH]c(-c3cccc(F)c3)cc(=O)c2c1	?	?	0.52µM*	1.3µM*	0.73µM*	0.41µM*
SMILES	HT1080NT lethal	KB-V1 MDR tox	HT1080 IDH1KD tx	MCF10A rerep	SW480 rereplic	KB-3-1 cytotox
O=S(=O)(/N=C/c1ccccc1O)c1cccs1	5%	i	8%	-1%	-4%	?
COc1cccc(C(=O)Nc2nc(-c3ccncc3)cs2)c1	19%	i	17%	-3%	-12%	i
CC(=O)c1c(N2CCN(Cc3ccccc3)CC2)nc(=S)n(Cc2ccccc2)c1C	-3%	2.9µM*	-2%	15%	?	?
O=C(Nc1ccc(Br)c2ccccc12)c1ccc2ccccc2c1O	?	i	?	3.3µM*	2%	i
COc1cc(/C=N/NS(=O)(=O)c2ccc(C)cc2)ccc1OCc1ccc(C(=O)O)cc1	-3%	i	5%	-3%	0%	i
CCN(C(=O)COc1cc(=O)n(CC)c2ccccc12)c1cccc(Cl)c1	-11%	2.1µM*	12%	10%	0%	?
Cc1ccc(Cl)cc1NC(=O)C(NS(=O)(=O)c1cccc2nsnc12)c1ccccc1 (centres undefined)	·	i	·	·	·	i
CCOc1ccc(C(=O)Nc2ccc(N3CCN(C(C)=O)CC3)cc2)cc1[N+](=O)[O-]	16%	?	8%	-2%	18%	i
CC(C)(C)NC(=O)C(c1ccco1)N(Cc1ccc(F)cc1)C(=O)c1snc(C(N)=O)c1N (centres undefined)	-4%	18µM*	2%	2%	0%	i
O=[N+]([O-])c1ccc(O)c(Nc2ncnc3ccc(Br)cc23)c1	?	i	?	13µM*	?	?
CCOC(=O)CSc1nc(-c2ccccn2)ncc1OC	7%	?	8%	?	0%	i
O=C(Nc1nc2c(F)cc(F)cc2s1)c1ccc([N+](=O)[O-])o1	-16%	i	-2%	12µM*	9.2µM*	10µM*
CC(=O)N1CCc2c(sc(NC(=O)c3ccc([N+](=O)[O-])o3)c2C(N)=O)C1	6.5µM*	i	5.8µM*	·	·	i
